The nature of assay [1]: ATG_TAL_CIS: Attagene CIS-FACTORIAL HepG2 Assay for human TAL Basal Promoter (AID 2282966).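 Also: background control endpoint measuring basal TAL promoter reporter mRNA not a specific factor.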 The settings on record: HepG2 Attagene cis-factorial TAL promoter reporter; actives raise or lower the signal. The essentials: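 HepG2 cells transiently transfected with multiplexed cis-promoter reporter units, dosed 24 h. Reporter mRNA quantified by RT-PCR, 6-FAM labelling, HpaI digestion and capillary electrophoresis; TAL basal promoter serves as background control, fitted bidirectionally versus DMSO.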

A short description of assay [2]: ATG_TGFb_CIS: Attagene CIS-FACTORIAL HepG2 Assay for human Transforming Growth Factor (TGF) (AID 2282967). As to conditions: HepG2 Attagene CIS TGFb reporter, mRNA transcription; actives raise or lower the signal. The essentials: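 Transient MRTU transfection of HepG2 (FuGene 6). Dose 24 h. TriZol RNA, oligo(dT) RT, PCR, 6-FAM primer extension, HpaI cut, CE. Bidirectional fit, DMSO = baseline.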

The nature of assay [3]: ATG_VDRE_CIS: Attagene CIS-FACTORIAL HepG2 Assay for human Vitamin D Receptor Element (VDRE) (AID 2282968). The settings on record: HepG2 VDRE cis-reporter transcription, actives raise or lower the signal. The essentials:
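In transiently transfected HepG2 liver cells, gain or loss of reporter mRNA after 24 h exposure is scored relative to DMSO, using fluorescence detection by capillary electrophoresis of RT-PCR products.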

The target in assay [4] is Estrogen receptor (Homo sapiens) (UniProt P03372). Put plainly: ATG_ERa_TRANS: Attagene TRANS-FACTORIAL HepG2 Assay for human Estrogen Receptor alpha (ERa) (AID 2282970; active = hit-call score of the fitted dose curve at least 0.9, where 1 is the maximum). The settings on record: HepG2 Attagene TRANS ERa GAL4 reporter, mRNA. The procedure, abridged: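 HepG2 cells transiently transfected with multiplexed GAL4-UAS reporter units read out chimeric NR-Gal4 activity. After 24 h compound exposure, reporter mRNA was quantified by RT-PCR, 6-FAM labeling, HpaI digestion and capillary electrophoresis, relative to DMSO.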

Assay [5] concerns the target X-box-binding protein 1 (Homo sapiens) (UniProt P17861). Put plainly: ATG_Xbp1_CIS: Attagene CIS-FACTORIAL HepG2 Assay for human X-box Binding Protein 1 (XBP1) (AID 2282972). As to conditions: HepG2 XBP1 cis-element reporter, Attagene multiplex; actives raise or lower the signal. The essentials:
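Fluorescence-labelled cDNA fragments from reporter transcripts, separated by capillary electrophoresis, give the signal. Source: HepG2 cells transfected with promoter-driven reporter units, harvested 24 h post-dose. DMSO served as reference for bidirectional curve fitting.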

The target of assay [6] is Oxysterols receptor LXR-alpha (Homo sapiens) (UniProt Q13133). Put plainly: ATG_LXRa_TRANS: Attagene TRANS-FACTORIAL HepG2 Assay for human Liver X Receptor alpha (LXRa) (AID 2282980; active = hit-call score of the fitted dose curve at least 0.9, where 1 is the maximum). The settings on record: HepG2 Attagene TRANS reporter, LXRa transactivation. The procedure, abridged: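 HepG2 cells transiently transfected with GAL4-UAS reporter units for chimeric NR-Gal4 proteins, exposed to chemicals for 24 h. Reporter mRNA quantified by RT-PCR and capillary electrophoresis; gain of signal fitted relative to DMSO.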

For assay [7], the target named is Oxysterols receptor LXR-beta (Homo sapiens) (UniProt P55055). Briefly: ATG_LXRb_TRANS: Attagene TRANS-FACTORIAL HepG2 Assay for human Liver X Receptor beta (LXRb) (AID 2282981; active = hit-call score of the fitted dose curve at least 0.9, where 1 is the maximum). As to conditions: HepG2 Attagene TRANS GAL4-LXRb reporter, mRNA. The procedure, abridged: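 Cells: HepG2, transiently transfected with GAL4-UAS reporter units plus LXRb-Gal4 fusion. Treatment: 24 h. Detection: reporter mRNA by RT-PCR, 6-FAM labelling, HpaI digestion, capillary electrophoresis.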

The nature of assay [8]: ATG_M_06_TRANS: Attagene TRANS-FACTORIAL HepG2 Assay for M06 Transcription Factor (Internal Marker) (AID 2282983; active = hit-call score of the fitted dose curve at least 0.9, where 1 is the maximum;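 also: reporter transcript level by RT-PCR then capillary electrophoresis fluorescence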). As to conditions: HepG2 Attagene TRANS M06 internal marker reporter. The procedure, abridged:
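HepG2 cells transiently transfected with GAL4-UAS multiple reporter units, dosed 24 h. Reporter RNA reverse-transcribed, PCR-amplified, 6-FAM-labeled, HpaI-digested and quantified by capillary electrophoresis; this internal-marker signal fitted upward relative to DMSO.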

Assay [9] concerns the target Transcriptional activator Myb (Homo sapiens) (UniProt P10242). Put plainly: ATG_Myb_CIS: Attagene CIS-FACTORIAL HepG2 Assay for human Myeloblastosis (Myb) Proto-Oncogene Transcription Factor (AID 2282986). As to conditions: HepG2 Attagene CIS-FACTORIAL Myb reporter transcription; actives raise or lower the signal. The essentials: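 HepG2 cells were transiently transfected with cis-regulated multiple reporter transcription units reflecting endogenous Myb activity, then exposed to compound for 24 hours. Reporter mRNA was measured by RT-PCR with capillary electrophoresis; bidirectional fitting versus DMSO baseline.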

Assay [10] concerns the target Nuclear respiratory factor 1 (Homo sapiens) (UniProt Q16656). Briefly: ATG_NRF1_CIS: Attagene CIS-FACTORIAL HepG2 Assay for human Nuclear Respiratory Factor 1 (NRF1) Orphan Gene (AID 2282987). The settings on record: HepG2 NRF1 cis-element reporter, Attagene multiplex; actives raise or lower the signal. The procedure, abridged: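 HepG2 cells transiently transfected with multiple reporter transcription units under cis-regulatory promoter control, so endogenous transcription-factor activity is read. After 24 h compound exposure, reporter mRNA quantified by RT-PCR, fluorescent labelling, HpaI digestion and capillary electrophoresis; bidirectional fitting versus DMSO.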

For assay [11], the target named is Glucocorticoid receptor (Homo sapiens) (UniProt P04150). Put plainly: ATG_GR_TRANS: Attagene TRANS-FACTORIAL HepG2 Assay for human Glucocorticoid Receptor (GR) (AID 2282978; active = hit-call score of the fitted dose curve at least 0.9, where 1 is the maximum;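 also: activators score as hits since higher reporter transcript over DMSO is fitted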). The settings on record: HepG2 Attagene TRANS GR reporter, mRNA transcription. The procedure, abridged:
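HepG2 cells transiently transfected with multiplexed reporter units in which chimeric NR-GAL4 proteins drive GAL4-UAS reporters; 24 h compound exposure. Reporter mRNA measured by RT-PCR, 6-FAM labelling, HpaI digestion and capillary electrophoresis; gain-of-signal fitted versus DMSO.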

Assay [12] concerns the target Bile acid receptor (Homo sapiens) (UniProt Q96RI1). Put plainly: ATG_FXR_TRANS: Attagene TRANS-FACTORIAL HepG2 Assay for Farnesoid X Receptor (FXR) (AID 2282979; active = hit-call score of the fitted dose curve at least 0.9, where 1 is the maximum;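 also: hits raise reporter mRNA above DMSO so AC50 marks FXR activation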). As to conditions: HepG2 Attagene TRANS FXR-GAL4 reporter transcription. The essentials: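 HepG2 cells were transiently transfected with GAL4-UAS reporters driven by chimeric NR-Gal4 proteins and dosed for 24 h. Reporter mRNA was quantified by RT-PCR, fluorescent labelling, HpaI digestion and capillary electrophoresis, with gain of signal scored versus DMSO.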

Assay [13] deals with Nuclear receptor subfamily 4 group A member 2 (Homo sapiens) (UniProt P43354). Briefly: ATG_NURR1_TRANS: Attagene TRANS-FACTORIAL HepG2 Assay for human Nuclear Receptor Related Protein 1 (NURR1) (AID 2282985; active = hit-call score of the fitted dose curve at least 0.9, where 1 is the maximum). The settings on record: HepG2 Attagene TRANS reporter, mRNA readout. The procedure, abridged:
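Cells: HepG2, transiently transfected. Exposure: 24 h. Detection: fluorescence of labelled RT-PCR products separated by capillary electrophoresis; upward fit versus DMSO.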

Assay [14] can be described thus: ATG_GAL4_TRANS: Attagene TRANS-FACTORIAL HepG2 Assay for GAL4 (Internal Marker) (AID 2282976; active = hit-call score of the fitted dose curve at least 0.9, where 1 is the maximum). The settings on record: HepG2 Attagene TRANS GAL4 internal marker reporter. The essentials: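 Background-control readout: GAL4-UAS reporter transcript in transiently transfected HepG2 cells after 24 h compound exposure. Measured by RT-PCR, 6-FAM primer extension, HpaI digest and capillary electrophoresis; gain-of-signal fit versus DMSO.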

Assay [15] can be described thus: ATG_M_32_TRANS: Attagene TRANS-FACTORIAL HepG2 Assay for M32 Transcription Factor (Internal Marker) (AID 2282984; active = hit-call score of the fitted dose curve at least 0.9, where 1 is the maximum). As to conditions: HepG2 Attagene TRANS M32 internal marker reporter. The essentials: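 Using transiently transfected HepG2 cells exposed to test chemicals for 24 h, reporter transcripts are converted to labelled cDNA fragments and quantified by capillary electrophoresis. DMSO defines the activity baseline.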

The target in assay [16] is Steroid hormone receptor ERR1 (Homo sapiens) (UniProt P11474). Briefly: ATG_ERRa_TRANS: Attagene TRANS-FACTORIAL HepG2 Assay for human Estrogen-Related Receptor alpha (ERRa) (AID 2282971; active = hit-call score of the fitted dose curve at least 0.9, where 1 is the maximum). The settings on record: HepG2 Attagene TRANS reporter, ERRa transactivation. The essentials: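 HepG2 cells transiently transfected with GAL4-UAS reporter units and chimeric NR-Gal4 constructs; after 24 hour compound incubation, reporter mRNA quantified by RT-PCR, fluorescent labelling and capillary electrophoresis, gain of signal versus DMSO.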

The nature of assay [17]: ATG_M_19_TRANS: Attagene TRANS-FACTORIAL HepG2 Assay for M19 Transcription Factor (Internal Marker) (AID 2282974; active = hit-call score of the fitted dose curve at least 0.9, where 1 is the maximum). The settings on record: HepG2 Attagene TRANS-FACTORIAL M19 internal marker reporter. The essentials: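 HepG2 cells transiently transfected with multiple GAL4-UAS reporter transcription units were exposed to chemicals for 24 h. Reporter mRNA was read by RT-PCR, 6-FAM primer extension, HpaI digestion and capillary electrophoresis; gain of signal fitted relative to DMSO.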

For assay [18], the target named is Estrogen-related receptor gamma (Homo sapiens) (UniProt P62508). Briefly: ATG_ERRg_TRANS: Attagene TRANS-FACTORIAL HepG2 Assay for human Estrogen-Related Receptor gamma (ERRg) (AID 2282977; active = hit-call score of the fitted dose curve at least 0.9, where 1 is the maximum;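 also: hits increase reporter signal over DMSO so potencies reflect activators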). The settings on record: HepG2 Attagene TRANS reporter, ERRg transactivation. The essentials: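 HepG2 cells transiently transfected with multiplexed GAL4-UAS reporter units and chimeric NR-Gal4 constructs were exposed to test chemicals for 24 h. Reporter mRNA was measured by RT-PCR, 6-FAM primer extension, HpaI digestion and capillary electrophoresis; gain-of-signal versus DMSO.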

The target in assay [19] is Hepatocyte nuclear factor 4-alpha (Homo sapiens) (UniProt P41235). Briefly: ATG_HNF4a_TRANS: Attagene TRANS-FACTORIAL HepG2 Assay for human Hepatocyte Nuclear Factor 4 alpha (HNF4a) (AID 2282982; active = hit-call score of the fitted dose curve at least 0.9, where 1 is the maximum). The settings on record: HepG2 HNF4a transactivation reporter, mRNA readout. The essentials:
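Transfected HepG2 reporter cells are dosed for 24 h; reporter RNA is reverse-transcribed, amplified, fluorescently labelled and HpaI-digested before CE sizing. Positive-direction fit against DMSO.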

Structures are written as SMILES. Inconclusive results are not listed. The source made the active and inactive calls. The calls were made as follows, unless noted: active = hit-call score of the fitted dose curve at least 0.9, where 1 is the maximum; inactive = score below 0.9.

Sequence of Oxysterols receptor LXR-alpha (Homo sapiens) (Q13133 whole entry, looked up, the tested form may be a part): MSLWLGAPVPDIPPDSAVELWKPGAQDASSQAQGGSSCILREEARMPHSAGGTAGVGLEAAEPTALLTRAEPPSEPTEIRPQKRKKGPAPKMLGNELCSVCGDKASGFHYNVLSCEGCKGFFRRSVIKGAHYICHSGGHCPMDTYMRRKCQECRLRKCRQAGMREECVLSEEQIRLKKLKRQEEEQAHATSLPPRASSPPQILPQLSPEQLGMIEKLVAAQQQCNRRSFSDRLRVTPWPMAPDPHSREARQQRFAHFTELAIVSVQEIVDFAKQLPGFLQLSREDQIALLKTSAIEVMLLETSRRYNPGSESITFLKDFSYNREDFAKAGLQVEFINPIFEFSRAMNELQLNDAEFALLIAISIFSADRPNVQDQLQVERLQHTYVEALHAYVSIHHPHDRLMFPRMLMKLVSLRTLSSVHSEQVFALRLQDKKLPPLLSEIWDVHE
Sequence of Oxysterols receptor LXR-beta (Homo sapiens) (P55055 whole entry, looked up, the tested form may be a part): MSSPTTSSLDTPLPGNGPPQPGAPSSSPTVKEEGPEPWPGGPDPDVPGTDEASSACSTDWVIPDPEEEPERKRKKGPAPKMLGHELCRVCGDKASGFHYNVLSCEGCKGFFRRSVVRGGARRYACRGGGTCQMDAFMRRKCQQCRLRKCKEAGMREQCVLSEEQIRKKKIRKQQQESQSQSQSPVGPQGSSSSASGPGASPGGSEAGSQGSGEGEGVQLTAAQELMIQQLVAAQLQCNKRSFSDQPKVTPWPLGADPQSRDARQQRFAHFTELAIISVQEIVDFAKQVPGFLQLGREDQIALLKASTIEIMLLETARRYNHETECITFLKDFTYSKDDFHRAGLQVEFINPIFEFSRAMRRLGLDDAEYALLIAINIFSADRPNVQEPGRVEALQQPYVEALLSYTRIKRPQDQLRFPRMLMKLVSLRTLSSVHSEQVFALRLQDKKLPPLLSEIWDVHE
Sequence of Bile acid receptor (Homo sapiens) (Q96RI1 whole entry, looked up, the tested form may be a part): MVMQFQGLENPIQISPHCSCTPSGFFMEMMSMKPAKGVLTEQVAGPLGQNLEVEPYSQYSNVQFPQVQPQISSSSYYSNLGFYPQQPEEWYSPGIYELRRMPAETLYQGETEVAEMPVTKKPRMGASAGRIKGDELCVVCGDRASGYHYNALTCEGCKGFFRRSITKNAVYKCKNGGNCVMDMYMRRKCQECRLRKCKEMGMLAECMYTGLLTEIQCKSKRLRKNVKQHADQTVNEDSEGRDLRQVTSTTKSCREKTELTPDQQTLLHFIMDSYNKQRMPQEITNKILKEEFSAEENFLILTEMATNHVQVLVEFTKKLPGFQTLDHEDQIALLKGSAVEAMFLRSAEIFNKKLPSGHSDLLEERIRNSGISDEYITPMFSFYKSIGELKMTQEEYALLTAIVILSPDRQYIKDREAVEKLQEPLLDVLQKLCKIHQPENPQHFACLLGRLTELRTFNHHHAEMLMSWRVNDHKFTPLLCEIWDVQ
Sequence of X-box-binding protein 1 (Homo sapiens) (P17861 whole entry, looked up, the tested form may be a part): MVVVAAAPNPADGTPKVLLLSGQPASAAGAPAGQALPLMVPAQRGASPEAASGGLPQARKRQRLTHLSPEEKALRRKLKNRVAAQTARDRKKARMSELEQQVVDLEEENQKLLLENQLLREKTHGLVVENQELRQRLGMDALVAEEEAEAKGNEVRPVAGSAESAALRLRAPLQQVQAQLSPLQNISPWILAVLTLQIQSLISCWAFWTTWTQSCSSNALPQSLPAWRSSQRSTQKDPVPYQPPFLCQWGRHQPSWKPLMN
Sequence of Transcriptional activator Myb (Homo sapiens) (P10242 whole entry, looked up): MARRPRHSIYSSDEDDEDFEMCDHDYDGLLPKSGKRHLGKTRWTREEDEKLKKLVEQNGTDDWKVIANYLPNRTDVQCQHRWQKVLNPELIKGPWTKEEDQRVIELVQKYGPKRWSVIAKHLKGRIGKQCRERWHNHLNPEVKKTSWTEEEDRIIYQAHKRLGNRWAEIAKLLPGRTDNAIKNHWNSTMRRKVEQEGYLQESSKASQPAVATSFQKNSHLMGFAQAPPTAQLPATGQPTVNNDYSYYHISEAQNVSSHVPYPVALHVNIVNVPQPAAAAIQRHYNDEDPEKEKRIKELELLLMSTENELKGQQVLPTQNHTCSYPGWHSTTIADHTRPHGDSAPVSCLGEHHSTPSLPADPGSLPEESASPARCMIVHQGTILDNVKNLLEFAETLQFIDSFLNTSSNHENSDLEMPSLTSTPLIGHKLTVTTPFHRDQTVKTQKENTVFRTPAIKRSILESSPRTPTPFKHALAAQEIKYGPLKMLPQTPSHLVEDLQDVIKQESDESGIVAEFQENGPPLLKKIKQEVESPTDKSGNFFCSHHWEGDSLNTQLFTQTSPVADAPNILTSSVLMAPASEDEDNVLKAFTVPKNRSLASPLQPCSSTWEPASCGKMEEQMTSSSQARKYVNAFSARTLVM
Sequence of Nuclear respiratory factor 1 (Homo sapiens) (Q16656 whole entry, looked up): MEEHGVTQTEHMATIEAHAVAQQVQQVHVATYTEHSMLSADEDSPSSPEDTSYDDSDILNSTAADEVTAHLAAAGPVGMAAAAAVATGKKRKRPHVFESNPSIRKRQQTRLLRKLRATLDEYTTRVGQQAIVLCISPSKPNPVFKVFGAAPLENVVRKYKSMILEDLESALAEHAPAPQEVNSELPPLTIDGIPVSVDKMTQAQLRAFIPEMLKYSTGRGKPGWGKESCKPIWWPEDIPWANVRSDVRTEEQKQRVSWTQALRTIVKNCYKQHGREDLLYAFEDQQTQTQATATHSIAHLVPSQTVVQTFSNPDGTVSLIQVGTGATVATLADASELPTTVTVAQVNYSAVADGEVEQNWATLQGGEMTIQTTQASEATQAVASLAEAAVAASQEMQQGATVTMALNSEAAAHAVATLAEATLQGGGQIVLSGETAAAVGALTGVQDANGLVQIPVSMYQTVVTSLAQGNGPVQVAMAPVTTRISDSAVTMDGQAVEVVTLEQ
Sequence of Glucocorticoid receptor (Homo sapiens) (P04150 whole entry, looked up, the tested form may be a part): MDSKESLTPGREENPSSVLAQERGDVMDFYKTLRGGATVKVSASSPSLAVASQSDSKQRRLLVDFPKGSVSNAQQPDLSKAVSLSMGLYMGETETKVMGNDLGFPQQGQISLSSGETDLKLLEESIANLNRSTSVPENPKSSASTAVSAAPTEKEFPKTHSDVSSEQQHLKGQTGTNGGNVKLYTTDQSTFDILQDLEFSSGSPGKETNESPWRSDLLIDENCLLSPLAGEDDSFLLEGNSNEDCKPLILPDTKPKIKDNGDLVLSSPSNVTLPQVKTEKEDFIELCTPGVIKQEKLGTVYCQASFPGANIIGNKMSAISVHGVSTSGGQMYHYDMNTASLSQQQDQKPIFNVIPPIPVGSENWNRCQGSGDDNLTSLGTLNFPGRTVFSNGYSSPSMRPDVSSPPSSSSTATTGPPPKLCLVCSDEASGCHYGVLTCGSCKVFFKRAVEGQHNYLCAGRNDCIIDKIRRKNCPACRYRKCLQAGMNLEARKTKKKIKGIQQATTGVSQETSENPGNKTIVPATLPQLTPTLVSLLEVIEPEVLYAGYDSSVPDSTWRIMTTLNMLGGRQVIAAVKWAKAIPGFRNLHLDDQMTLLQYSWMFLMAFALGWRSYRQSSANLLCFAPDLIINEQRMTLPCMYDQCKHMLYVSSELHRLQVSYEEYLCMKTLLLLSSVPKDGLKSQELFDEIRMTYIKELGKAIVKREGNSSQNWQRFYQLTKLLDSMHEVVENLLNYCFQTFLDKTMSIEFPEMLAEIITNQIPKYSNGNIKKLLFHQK
Sequence of Estrogen receptor (Homo sapiens) (P03372 whole entry, looked up, the tested form may be a part): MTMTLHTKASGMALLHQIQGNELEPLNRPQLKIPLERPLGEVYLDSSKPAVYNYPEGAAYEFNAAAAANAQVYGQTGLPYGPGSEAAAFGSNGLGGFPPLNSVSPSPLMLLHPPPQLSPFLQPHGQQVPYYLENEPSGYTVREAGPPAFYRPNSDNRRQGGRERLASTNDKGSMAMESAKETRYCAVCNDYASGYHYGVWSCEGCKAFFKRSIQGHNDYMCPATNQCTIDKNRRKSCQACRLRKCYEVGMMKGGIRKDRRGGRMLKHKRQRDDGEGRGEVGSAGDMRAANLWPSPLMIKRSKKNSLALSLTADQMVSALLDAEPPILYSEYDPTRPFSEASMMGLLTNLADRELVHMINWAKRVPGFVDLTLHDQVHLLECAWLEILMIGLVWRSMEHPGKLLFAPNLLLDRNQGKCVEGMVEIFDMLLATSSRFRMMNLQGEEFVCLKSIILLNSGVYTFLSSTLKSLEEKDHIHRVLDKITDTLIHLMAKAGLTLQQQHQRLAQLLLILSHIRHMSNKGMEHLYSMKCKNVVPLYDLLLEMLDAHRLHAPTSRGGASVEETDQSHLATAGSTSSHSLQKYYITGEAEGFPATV
Sequence of Steroid hormone receptor ERR1 (Homo sapiens) (P11474 whole entry, looked up, the tested form may be a part): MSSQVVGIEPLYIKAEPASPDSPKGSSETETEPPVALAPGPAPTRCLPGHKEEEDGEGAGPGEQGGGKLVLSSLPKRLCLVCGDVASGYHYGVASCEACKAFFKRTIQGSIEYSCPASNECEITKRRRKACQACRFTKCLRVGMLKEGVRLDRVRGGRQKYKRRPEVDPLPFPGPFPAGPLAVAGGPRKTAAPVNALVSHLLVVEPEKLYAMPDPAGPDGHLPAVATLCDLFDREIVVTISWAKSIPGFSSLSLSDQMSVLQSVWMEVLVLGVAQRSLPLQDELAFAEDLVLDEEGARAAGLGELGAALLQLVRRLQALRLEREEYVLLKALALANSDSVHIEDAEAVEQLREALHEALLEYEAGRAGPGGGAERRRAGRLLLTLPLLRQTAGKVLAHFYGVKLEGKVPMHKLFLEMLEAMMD

Turning to `COCC1CCC(CO)CC1` (stereo unspecified), the call in assay [1], in assay [2], in assay [3], in assay [4], in assay [5] and in assay [6] was inactive. In addition, the compound was called inactive in assay [7], in assay [8], in assay [9] and in assay [10].
On to `OCC1CCC(CO)CC1` (stereo unspecified), for which the call in [1], in [2], in assay [3], in [4], in [11] and in assay [12] was inactive. Moreover, the call in [6], in assay [7], in [8], in assay [13], in [9] and in [10] was inactive.
For the compound `CCCCCCCCC1CCC(=O)O1` (stereo unspecified), the outcome in assay [1], in assay [2], in [3], in assay [4], in assay [5] and in assay [14] was inactive. Also, the result in assay [11], in [12], in [6], in assay [8], in assay [15] and in assay [9] was inactive. Moreover, in assay [10], the call was inactive.
Take `O=C(C=C(O)C(F)(F)F)C(F)(F)F`: the call in assay [1], in assay [2], in [3], in assay [4], in assay [16] and in [17] was inactive. Also, the call in assay [14], in assay [11], in assay [12], in assay [15], in assay [9] and in assay [10] was inactive.
What is called AC50 is the concentration giving half of the maximal activity seen. With `CS(=O)(=O)c1ccc([C@@H](CC2CCCC2)C(=O)Nc2cnccn2)cc1Cl`, the AC50 is 148 µM (active) in assay [1] and 70.7 µM (active) in [5]. Besides, the call in assay [2], in assay [18], in assay [11], in assay [7], in [8] and in assay [15] was inactive. In [9], the compound was classed as inactive.
As for `NS(=O)(=O)O`, the call in assay [1], in [2], in [3], in assay [17], in assay [14] and in assay [11] was inactive. In addition, the outcome in [6], in [7], in assay [19], in assay [15], in assay [9] and in [10] was inactive.
Consider `CCC1CO1` (stereo unspecified), for which the outcome in assay [1], in assay [2], in [3], in assay [5], in [14] and in assay [11] was inactive. Moreover, the call in assay [12], in [19], in assay [8], in [9] and in [10] was inactive.
In the case of `Brc1ccc(Oc2ccc(Br)cc2Br)cc1`, the result in assay [1], in assay [2], in [3], in [16], in assay [5] and in assay [17] was inactive. Also, the compound was called inactive in assay [12], in assay [6], in assay [7], in assay [8], in [9] and in assay [10].

The values are drawn from PubChem BioAssay (EPA / NIEHS).
